# Assay results taken from PubChem BioAssay AID493008 (The Scripps Research Institute Molecular Screening Center, 2010).
# The whole screen tested about 340,000 compounds, of which about 800 (0.24%) were called active.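 The calls were made as follows: active = activation above the mean over all tested compounds plus 3 SD (cut at about 30% in these data); inactive = the rest.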 This excerpt belongs to a sample that is enriched for actives.
# Molecular target: Troponin I, cardiac muscle (Homo sapiens) + Troponin T, cardiac muscle (Homo sapiens) + Troponin C, slow skeletal and cardiac muscles (Homo sapiens) (UniProt P19429+P45379+P63316)
# Assay: calcium sensitizers of cardiac thin filaments – biochemical, IANBD-TnC fluorescence, EC20 calcium, primary screen (AID 493008);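 also: rise in fluorescence read as greater calcium sensitivity of cardiac thin filaments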
# Settings: IANBD-labeled TnC RTF fluorescence at EC20 calcium; at 7.2 µM; stronger effect = higher value; 0% EC20 calcium, 100% full calcium
row,Structure (SMILES),activation
1,O=C(OCCOc1ccccc1Cl)c1cc(S(=O)(=O)N2CCCCC2)ccc1N1CCOCC1,-4.46% (inactive)
2,CCCCCCc1cc2cc(-c3nnc(-c4ccccc4)o3)c(=O)oc2cc1O,76.8% (active)
3,Cc1cccc(N=Nc2c(O)[nH]c3ccc(F)cc23)c1,31.3% (active)
4,Nc1ncnc2c1ncn2[C@@H]1O[C@H](CNS(=O)(=O)c2ccc(-c3ccno3)s2)[C@@H](O)[C@H]1O,-2.32% (inactive)
5,CCC1CCCCN1C(=O)Nc1cccc(NC(=O)N2CCCCC2CC)c1 (centres undefined),-3.65% (inactive)
6,CCCc1ccc(OCC(O)CN2CCN(CCO)CC2)cc1 (centres undefined),-4.14% (inactive)
7,CC1CCCN(CCCNC(=O)CN2C(=O)COc3ccc(S(=O)(=O)N4CCOCC4)cc32)C1 (centres undefined),-3.28% (inactive)
8,O=C(CCS(=O)(=O)Cc1ccccc1F)NCCCN1CCCCC1,5.59% (inactive)
9,Cn1cccc1C(=O)N1CCc2ccccc2C1,1.33% (inactive)
10,COc1ccc(CNCCCO)cc1OC,2.52% (inactive)
11,C=CCNc1nnc(SCC(=O)N2CCCCC2)c2ccccc12,33.8% (active)
12,COc1cc(C(=O)N2C(=O)c3cccc(N)c3C2=O)cc(OC)c1OC,-5.72% (inactive)
13,COc1ccc(-c2onc3ccc(C(C)=O)cc23)cc1,42.2% (active)
14,CCN(CC)c1ccc(C(=O)Nn2c(C)nc3ccccc3c2=O)cc1,8.65% (inactive)
15,O=C(N/N=C/C=C/c1ccco1)c1cccs1,1.5% (inactive)
16,OC1CCCN(c2ncnc3c2nnn3Cc2c(F)cccc2Cl)C1 (centres undefined),6.74% (inactive)
17,COc1cccc(NS(=O)(=O)c2ccc3[nH]cc(C(=O)NCCCOC(C)C)c(=O)c3c2)c1,1.55% (inactive)
18,COc1ccc(C(=O)COC(=O)C(O)c2ccccc2)c(OC)c1 (centres undefined),3.19% (inactive)
19,Cc1ccc(C2=CSC3=NS(=O)(=O)CCN23)cc1C,13.6% (inactive)
20,Cc1nc(N=C(N)N)nc2c(C)cccc12,-2.23% (inactive)

row,Structure (SMILES),activation
1,CCOC(=O)c1ccccc1CN1C(=O)c2ccccc2S1(=O)=O,6.29% (inactive)
2,Nc1ccc2nc3c(=O)[nH]c(=S)[nH]c3nc2c1,266% (active)
3,COc1cc(S(=O)(=O)N2CCN=C2c2ccccc2)ccc1Cl,-3% (inactive)
4,C=CCC(C(=O)c1ccccc1)[N+](C)(C)CC=C (centres undefined),-2.42% (inactive)
5,N#C/C=C(/c1ccc(F)cc1)N1CCOCC1,0.45% (inactive)
6,CCCCNC(=O)Nc1c(C)cc(SC#N)cc1C,-8.62% (inactive)
7,NS(=O)(=O)c1ccc(N=Nc2c(O)[nH]c3ccc(Br)cc23)cc1,-6.02% (inactive)
8,O=C(c1cc2sccc2n1Cc1ccc(F)cc1)N1CCc2ccccc21,-0.47% (inactive)
9,CC1CCCN(CC(O)COc2ccc3c(c2)OCO3)C1 (centres undefined),-0.7% (inactive)
10,Cc1ccccc1-n1nc(SCC(=O)O)sc1=S,-0.8% (inactive)
11,O=S(=O)(Cc1nnnn1-c1ccc(Br)cc1)c1ccc(F)cc1,1.13% (inactive)
12,CC(C)(C)c1ccc(/C=C/C(=O)NC2CCS(=O)(=O)C2)cc1 (centres undefined),8.91% (inactive)
13,COc1ccc(OC)c(CCNC(=O)c2nn(C)c3c2CS(=O)(=O)c2ccccc2-3)c1,-2.91% (inactive)
14,O=C(N[C@H]1C/C=C\C(c2cccc(F)c2)N(Cc2ccccc2)C(=O)C1)OCC1c2ccccc2-c2ccccc21 (some centres undefined),-0.43% (inactive)
15,O=C(CSc1ncccn1)N1CCCC1,4.22% (inactive)
16,CCCN(CCC)C(=O)C1c2ccccc2Oc2ccccc21,98.3% (active)
17,Cc1ccc(CS(=O)(=O)CCC(=O)NC2CC2)cc1,-1.46% (inactive)
18,CN(O)C(=S)c1ccccc1,-1.46% (inactive)
19,OCC[C@H]1C[C@@H](O)[C@H](O)[C@]2(OCCCc3ccccc32)O1,2.9% (inactive)
20,O=S(=O)(Nc1cccc(Oc2ccc(Cl)cc2)n1)c1ccc(F)cc1,-5.16% (inactive)

row,Structure (SMILES),activation
1,ClC1(Cl)CC1CSc1ncn[nH]1 (centres undefined),2.22% (inactive)
2,COc1ccc(N2CC(C(=O)N[C@@H](C)C(=O)N3CCCCC3)CC2=O)cc1 (some centres undefined),2.39% (inactive)
3,Cc1ccccc1NC(=O)c1ccc(COc2ccc3c(C)cc(=O)oc3c2)cc1,1.18% (inactive)
4,CCOC(=O)CC(NC(=O)C1c2ccccc2Oc2ccccc21)c1ccc(C)cc1 (centres undefined),4.5% (inactive)
5,Cc1ccnc(N2CCN(C(=O)CSc3nc4ccccc4nc3N3CCCCC3)CC2)c1,0.05% (inactive)
6,CC(C)c1nnc(NC(=O)CCC(=O)N2CCN(c3cccc(Cl)c3)CC2)s1,-4.73% (inactive)
7,O=C(O)/C=C/c1ccc(OCCCF)cc1,-2.79% (inactive)
8,CC1CCN(c2c(NCc3ccc(C(=O)NCc4ccccc4)cc3)c(=O)c2=O)CC1,13.9% (inactive)
9,COCCCNC(=O)CNC(=S)N(Cc1cc(OC)c(OC)c(OC)c1)C1CCCC1,-8.44% (inactive)
10,O=C(COC(=O)Cn1cnc2ccccc21)Nc1cccc2c1C(=O)c1ccccc1C2=O,45.7% (active)
11,N#C/C(=C\c1ccc(N2CCOCC2)o1)C(=O)N1CCOCC1,114% (active)
12,COc1ccc(C(CNCC(=O)Nc2ccccc2F)N(C)C)cc1 (centres undefined),-1.39% (inactive)
13,Cc1ccc(/C=C2/SC(=S)N(CCC(=O)NCCCN3CCOCC3)C2=O)cc1,2.69% (inactive)
14,COc1ccc(OC)c(Cc2cnc3nc(N)nc(N)c3c2C)c1,0.81% (inactive)
15,COc1ccc(C2c3ccc(O)cc3Oc3ncn(CCCO)c(=N)c32)cc1OC (centres undefined),91.1% (active)
16,CCCc1cc(=O)[nH]c(SCC(=O)Nc2ccc(S(=O)(=O)N3CCCC3)cc2)n1,-0.74% (inactive)
17,O=C(N1CCOCC1)N1CCOCC1,0.83% (inactive)
18,Cc1ccc(CNC(=O)c2ccc3c(c2)S(=O)(=O)c2ccccc2C3=O)cc1,-0.11% (inactive)
19,CN1C(=O)/C(=C/C=C2\SCCN2C)OC1=S,34% (active)
